Source: PubChem BioAssay (NCI)
This is part of a sample that, as a whole, favours compounds with a hit. Of some 83,000 tested, about 20% had one in any assay.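 How to read the values: 0–100, growth inhibition (40 = 60% inhibited); 0, no net growth; -100 to 0, cell death (-40 = 40% of starting cells died; -100 = all dead).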 Active and inactive are the calls of the source.

tested on: HOP-92 NSCLC; assay: NCI-60 one-dose screen, 48 h (100 = growth as untreated, 0 = no growth, -100 = all killed); conditions: 10 µM
Method: Growth inhibition of the HOP-92 human Non-Small Cell Lung tumor cell line is measured as a screen for anti-cancer activity. Cells are grown in 96 well plates and exposed to the test compound for 48 hours. Compounds are tested at a single concentration, which is 10^-5 M for most compounds. The reported endpoint is percent growth (GI% or GIPRCNT), where numbers from 0 - 100% represent growth inhibition, and numbers from -100% - 0 represent cell death. For example, a value of 40 represents 60% growth inhibition. A value of 0 means no net growth occurred over the course of the experiment. A value of -40 indicates 40% of cells at the beginning of the experiment died by the end of the experiment. A value of -100 means all cells are dead at the end of the experiment.
NCI-60 Human Tumor Cell Lines Screen was performed using the standard one-dose NCI protocol, which is described in more detail at https://dtp.cancer.gov/discovery_development/nci-60/default.htm.
Compounds with GIPRCNT values below 10 were considered active. Activity score was based on GIPRCNT using the following formula: […]
Score is 0 for GIPRCNT values of 100 or above, 50 for GIPRCNT values of 0, and 100 for GIPRCNT values of -100.

Q: `CC(C)C(C)C(N)C(=O)O` (stereo not given) was tested. Which growth did it give?
A: 86.8% (inactive)

Q: Which growth does the source give for `COC(=O)[C@]12CC[C@@H](C)[C@H](C)[C@@H]1C1=CC[C@@H]3[C@@]4(C)C/C(=N\O)[C@H](O)[C@@]5(C)COC(=C45)C[C@@]3(C)[C@]1(C)CC2` here?
A: -79% (active)

Q: Which growth does the source give for `COc1ccc(C2=NNC(c3sc(Cl)nc3Cl)C2)cc1` (stereo not given) here?
A: 75.2% (inactive)

Q: Which growth does the source give for `N#Cc1ccc(-n2cnc(NC(=O)[C@H]3CCN(C#N)C3)c2)cc1` here?
A: 42% (inactive)

Q: Which growth does the source give for `C/C(=N\NC(=S)N1CCCC1)c1ccccn1` here?
A: 48.5% (inactive)

Q: `N=C(N)c1ccc(-c2ccc(-c3ccccc3)s2)s1` was tested. Which growth did it give?
A: -37.8% (active)

Q: `CCc1nn2c(-c3ccccc3)c(-c3cc(OC)c(OC)c(OC)c3)nc2s1` was tested. Which growth did it give?
A: 49.8% (inactive)

Q: `N#Cc1ncc(-c2cc(F)ccc2F)c(NC2CCCCCC2)n1` was tested. Which growth did it give?
A: 65.2% (inactive)

Q: `c1ccc(OCCC[P+](c2ccccc2)(c2ccccc2)c2ccccc2)cc1` was tested. Which growth did it give?
A: -31.3% (active)

Q: Which growth does the source give for `Cn1c([N+](=O)[O-])cnc1C=C1C(=O)c2ccccc2C1=O` here?
A: 20.4% (inactive)

Q: For `O=[N+]([O-])c1ccc(Br)o1`, which growth is on record?
A: 102% (inactive)

Q: How did the growth turn out when `CCCCCc1cc[n+](CC(=O)c2ccc(Cl)cc2)cc1` was run?
A: 78% (inactive)

Q: With `CCCCOCC(=O)NC(NP(=O)(N(C)C)N(C)C)C(Cl)(Cl)Cl` (stereo not given) as the compound, how does the growth read?
A: 97.7% (inactive)

Q: How did the growth turn out when `CCN1CCN(c2ccc(Nc3ncnc4c3nnn4CCc3cc(OC)cc(OC)c3)cc2)CC1` was run?
A: 89.6% (inactive)

Q: With `COc1ccc(-c2ccccc2)cc1C(=O)c1ccc(-c2ccccc2)cc1` as the compound, how does the growth read?
A: 88.4% (inactive)

Q: How did the growth turn out when `Nc1nc(SCC#CCCl)c2[nH]cnc2n1` was run?
A: 39.9% (inactive)

Q: Which growth does the source give for `Cc1ccc(NS(=O)(=O)c2ccccc2)c(NS(=O)(=O)c2ccccc2)c1` here?
A: 93.5% (inactive)

Q: `COc1nc2c(c(=O)[nH]1)C(c1ccc(Oc3ccnc4cc(Cl)ccc34)c(OC)c1)C=C(c1cc(OC)c(OC)c(OC)c1)N2` (stereo not given) was tested. Which growth did it give?
A: 82.1% (inactive)

Q: `Cc1ccc(-c2cc(-c3cccc(Nc4ccnc5cc(Cl)ccc45)c3)nc3nc(N)[nH]c(=O)c23)cc1` was tested. Which growth did it give?
A: 14.6% (inactive)

Q: For `CC(C)C[C@H](NC(=O)Cn1ccc2ccccc2c1=O)B(O)O`, which growth is on record?
A: 99% (inactive)

Q: Which growth does the source give for `O=C/C=C/c1ccc([N+](=O)[O-])cc1Cl` here?
A: 95.1% (inactive)

Q: `NCCNc1ccc2cc(-c3nc4ccccc4[nH]3)c(=O)oc2c1` was tested. Which growth did it give?
A: 82.7% (inactive)

Q: Which growth does the source give for `CN(C)c1ccc2cc(-c3cc4c(oc3=O)-c3ccccc3OC4O)c(=O)oc2c1` (stereo not given) here?
A: -49.1% (active)

Q: For `CCOC(=O)Cn1nnc(-c2ccc(OCc3ccccc3F)cc2)n1`, which growth is on record?
A: 75.5% (inactive)

Q: How did the growth turn out when `O=C(Nc1cccc(C(F)(F)F)c1)C(Cl)Cl` was run?
A: 81.7% (inactive)

Q: With `Clc1ccc(-c2nc(-c3cccs3)cn3ccnc23)cc1` as the compound, how does the growth read?
A: 81.5% (inactive)

Q: Which growth does the source give for `COc1cc(C(=O)n2nc(N)c3c(C)cc(C)nc32)cc(OC)c1OC` here?
A: 93.5% (inactive)

Q: How did the growth turn out when `CN(C)Cc1cccs1` was run?
A: 97.2% (inactive)

Q: `O=CNc1c(Cl)cc2c(c1Cl)Cc1cc([N+](=O)[O-])ccc1-2` was tested. Which growth did it give?
A: 60.6% (inactive)

Q: `COc1cc(CSc2nc3ccc(Cl)cc3c(=O)n2-c2ccccc2)cc(OC)c1OC` was tested. Which growth did it give?
A: 89% (inactive)

Q: Which growth does the source give for `CC(=O)CS(C)(=O)=O` here?
A: 98.5% (inactive)

Q: For `Nc1nc2c(nnn2C2CC(O)C(CO)O2)c(=O)[nH]1` (stereo not given), which growth is on record?
A: 43.7% (inactive)

Q: How did the growth turn out when `C[N+]1(CC2CO2)CCCCCC1` (stereo not given) was run?
A: 113% (inactive)

Q: Which growth does the source give for `Oc1ccccc1-c1nnc(Cn2c(Cc3cccc4ccccc34)nc3ccccc32)o1` here?
A: 78.3% (inactive)

Q: With `O=NN(CC(=O)N/N=C/C=C\c1ccccc1)CC(=O)N/N=C/C=C/c1ccccc1` as the compound, how does the growth read?
A: 60.6% (inactive)

Q: For `CC(C)/C=N/NC(N)=S`, which growth is on record?
A: 73.1% (inactive)

Q: `N#CC1C=Cc2c(ccc3ccccc23)N1C(=O)c1ccccc1` (stereo not given) was tested. Which growth did it give?
A: 50.6% (inactive)

Q: `COc1ccc(C(=O)c2sc3nc(-c4cccs4)ccc3c2N)cc1OC` was tested. Which growth did it give?
A: -0.708% (active)

Q: Which growth does the source give for `COc1cccc(-c2nnc(COc3ccc(-c4nc5ccc(C)cc5[nH]4)cc3OC)o2)c1` here?
A: 74% (inactive)

Q: `COc1ccc(C(=O)/C=C/c2cc(-c3ccc(OC)c(OC)c3)n[nH]2)cc1OC` was tested. Which growth did it give?
A: -59.3% (active)
